Results filed as inconclusive are left out. Calls of active or inactive are those of the source. Unless noted, calls follow the shape of the dose curve; as a rule, active = well fitted curve in the direction sought with a large enough effect; inconclusive = small, poorly fitted or top-dose-only effect, or another doubt; inactive = no such curve, though single readings can be large; an effect the other way counts as inactive or inconclusive.
How the values were obtained:
[1] = biological target: Cytochrome P450 1A2 (Homo sapiens) (UniProt P05177); test: p450-cyp1a2 (AID 410; calls by dose curve; also: potency is read from the fitted curve at half-maximal effect)
Chain of Cytochrome P450 1A2 (Homo sapiens) (P05177 whole entry, looked up): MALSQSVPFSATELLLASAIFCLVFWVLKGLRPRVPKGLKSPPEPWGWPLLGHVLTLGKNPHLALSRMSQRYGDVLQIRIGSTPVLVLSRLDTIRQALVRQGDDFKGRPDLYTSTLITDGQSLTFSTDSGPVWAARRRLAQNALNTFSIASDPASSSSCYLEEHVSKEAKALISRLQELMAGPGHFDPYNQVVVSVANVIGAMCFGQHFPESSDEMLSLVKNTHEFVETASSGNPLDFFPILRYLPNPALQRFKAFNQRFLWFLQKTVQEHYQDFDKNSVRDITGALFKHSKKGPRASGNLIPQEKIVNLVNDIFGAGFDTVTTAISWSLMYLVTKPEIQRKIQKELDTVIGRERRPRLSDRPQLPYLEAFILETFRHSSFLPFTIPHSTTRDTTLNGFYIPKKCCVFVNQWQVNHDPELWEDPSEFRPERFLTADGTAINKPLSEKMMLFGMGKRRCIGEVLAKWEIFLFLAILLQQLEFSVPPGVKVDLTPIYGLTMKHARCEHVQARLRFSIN
Procedure, shortened: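 O-Demethylation of luciferin 6' methyl ether by human CYP1A2 is monitored as luciferase luminescence. Substrate sits at Km (100uM); enzyme is 20nM. Values are scaled to 57 uM furafylline as maximal inhibition.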

[2] = biological target: Glucocorticoid receptor (Homo sapiens) (UniProt P04150); test: GR-GFP Redistribution (AID 450;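 active = compounds whose dose series gives a full or clear partial fitted curve of increased nuclear translocation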; also: potency is read from the fitted curve at half-maximal effect); conditions: U2OS GR-GFP nuclear translocation, laser cytometry, 2 h
Chain of Glucocorticoid receptor (Homo sapiens) (P04150 whole entry, looked up, the tested form may be a part): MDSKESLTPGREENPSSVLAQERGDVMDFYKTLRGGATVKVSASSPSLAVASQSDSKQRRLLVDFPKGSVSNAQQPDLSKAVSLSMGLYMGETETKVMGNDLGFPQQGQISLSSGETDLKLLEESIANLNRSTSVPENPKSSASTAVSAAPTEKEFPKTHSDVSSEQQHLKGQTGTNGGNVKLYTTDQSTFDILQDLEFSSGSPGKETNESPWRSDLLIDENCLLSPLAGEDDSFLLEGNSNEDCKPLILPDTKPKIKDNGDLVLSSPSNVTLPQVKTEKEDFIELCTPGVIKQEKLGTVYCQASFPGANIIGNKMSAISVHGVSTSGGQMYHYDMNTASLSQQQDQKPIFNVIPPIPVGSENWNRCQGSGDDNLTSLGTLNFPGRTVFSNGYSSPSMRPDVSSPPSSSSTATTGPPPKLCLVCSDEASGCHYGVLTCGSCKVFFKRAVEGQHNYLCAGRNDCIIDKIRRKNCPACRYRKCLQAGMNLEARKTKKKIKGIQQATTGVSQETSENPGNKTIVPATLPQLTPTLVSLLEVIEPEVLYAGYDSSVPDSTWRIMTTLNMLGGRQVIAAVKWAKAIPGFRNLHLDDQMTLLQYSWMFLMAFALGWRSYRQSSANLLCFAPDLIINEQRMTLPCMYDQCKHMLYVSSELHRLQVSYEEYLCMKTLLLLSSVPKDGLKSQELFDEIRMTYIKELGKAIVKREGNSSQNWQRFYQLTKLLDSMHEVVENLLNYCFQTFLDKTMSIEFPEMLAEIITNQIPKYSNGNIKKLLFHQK

[3] = biological target: Glucocorticoid receptor (Homo sapiens) (UniProt P04150); test: GR-EFC Redistribution (AID 451; calls by dose curve; also: potency is read from the fitted curve at half-maximal effect); conditions: CHO-K1 GR-EFC translocation, beta-gal luminescence, 2 h
Procedure, shortened: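 CHO-K1 cells stably expressing nuclear-localized β-gal enzyme acceptor and GR fused C-terminally to the enzyme donor fragment; ligand-driven nuclear translocation restores β-gal by complementation. Compounds titrated up to 46 uM final, 2 h at 37 °C; luminescence read.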

[4] = biological target: Mitogen-activated protein kinase 10 (Mus musculus) (UniProt Q61831); test: JNK3 AlphaScreen Assay (AID 530; active = well fitted curve in either direction with a large enough effect, not every such curve was filed as active;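 also: kinase came from lysate of stimulated human HepG2 cells; signal reports phosphorylation of biotinylated GST-cJun 1-79 at Ser73 with 10 µM ATP; series mostly up to about 57 µM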)
Procedure, shortened: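 Phosphorylation of biotinylated GST-cJun(1-79) at Ser73 is measured by AlphaScreen proximity luminescence. Enzyme is JNK3 in HepG2 lysates activated with interleukin-1beta and tumor necrosis factor alpha; ATP is 10 uM final.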

[5] = biological target: 3',5'-cyclic-AMP phosphodiesterase 4B (Homo sapiens) (UniProt Q07343); test: qHTS Assay for Inhibitors of PDE-IV (AID 607; active = well fitted activation curve with a large enough effect in the main read-out, with a control signal flat, not every such curve was filed as active)
Chain of 3',5'-cyclic-AMP phosphodiesterase 4B (Homo sapiens) (Q07343 whole entry, looked up): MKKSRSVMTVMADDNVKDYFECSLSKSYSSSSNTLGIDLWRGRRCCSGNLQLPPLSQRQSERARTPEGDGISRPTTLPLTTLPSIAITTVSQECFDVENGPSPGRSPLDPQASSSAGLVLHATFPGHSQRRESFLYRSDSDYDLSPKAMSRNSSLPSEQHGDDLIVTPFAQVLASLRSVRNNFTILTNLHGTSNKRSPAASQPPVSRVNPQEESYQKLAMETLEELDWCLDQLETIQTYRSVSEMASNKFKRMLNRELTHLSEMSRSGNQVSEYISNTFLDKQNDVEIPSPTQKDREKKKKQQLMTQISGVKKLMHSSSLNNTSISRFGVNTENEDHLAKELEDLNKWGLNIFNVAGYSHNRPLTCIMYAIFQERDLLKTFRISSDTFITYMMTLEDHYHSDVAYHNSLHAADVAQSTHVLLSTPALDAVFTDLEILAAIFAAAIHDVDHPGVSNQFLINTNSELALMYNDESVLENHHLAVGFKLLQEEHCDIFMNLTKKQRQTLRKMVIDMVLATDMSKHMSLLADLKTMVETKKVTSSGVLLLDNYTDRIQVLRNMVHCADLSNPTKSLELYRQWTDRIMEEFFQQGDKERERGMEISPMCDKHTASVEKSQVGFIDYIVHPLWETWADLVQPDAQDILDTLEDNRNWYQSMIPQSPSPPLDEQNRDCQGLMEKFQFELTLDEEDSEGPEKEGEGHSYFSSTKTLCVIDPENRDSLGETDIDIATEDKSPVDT
Procedure, shortened: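 Live HEK293 cells with a modified cyclic nucleotide-gated (CNG) channel report intracellular cAMP via membrane-potential dye fluorescence (ex 535/em 590 nm). Endogenous PDE-IV was targeted. Compounds were tested at up to 22.9 uM final; RO 20-1724 100 uM served as control.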

[6] = biological target: Cytochrome P450 2C9 (Homo sapiens) (UniProt P11712); test: qHTS Assay for Inhibitors and Substrates of Cytochrome P450 2C9 (AID 883); also: potency is read from the fitted curve at half-maximal effect; nearly all actives have a fitted effect of over 60% in size
Chain of Cytochrome P450 2C9 (Homo sapiens) (P11712 whole entry, looked up): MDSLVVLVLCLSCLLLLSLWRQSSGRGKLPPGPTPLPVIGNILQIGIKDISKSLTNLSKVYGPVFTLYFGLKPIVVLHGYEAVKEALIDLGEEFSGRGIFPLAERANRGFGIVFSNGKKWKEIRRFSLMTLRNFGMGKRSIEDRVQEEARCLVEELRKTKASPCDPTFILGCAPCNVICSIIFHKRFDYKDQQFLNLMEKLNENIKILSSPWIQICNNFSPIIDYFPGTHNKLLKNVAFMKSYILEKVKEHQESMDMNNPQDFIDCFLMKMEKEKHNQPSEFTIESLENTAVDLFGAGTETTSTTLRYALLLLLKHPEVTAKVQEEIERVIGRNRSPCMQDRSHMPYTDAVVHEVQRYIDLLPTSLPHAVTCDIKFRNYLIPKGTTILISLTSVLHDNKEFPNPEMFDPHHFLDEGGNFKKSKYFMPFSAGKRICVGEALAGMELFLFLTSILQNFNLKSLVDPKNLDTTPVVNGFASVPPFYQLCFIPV
Procedure, shortened: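 CYP2C9 deoxyluciferin hydroxylation, 37C, 60 min with NADPH regeneration; 10nM enzyme, 100uM Luciferin-H (KM). Glo detection reagent stopped reaction; luminescence normalized to sulphaphenazole (57uM) full inhibition.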

[7] = biological target: Cytochrome P450 3A4 (Homo sapiens) (UniProt P08684); test: qHTS Assay for Activators of Cytochrome P450 3A4 (AID 885); also: nearly all actives have a fitted effect of over 65% in size
Chain of Cytochrome P450 3A4 (Homo sapiens) (P08684 whole entry, looked up): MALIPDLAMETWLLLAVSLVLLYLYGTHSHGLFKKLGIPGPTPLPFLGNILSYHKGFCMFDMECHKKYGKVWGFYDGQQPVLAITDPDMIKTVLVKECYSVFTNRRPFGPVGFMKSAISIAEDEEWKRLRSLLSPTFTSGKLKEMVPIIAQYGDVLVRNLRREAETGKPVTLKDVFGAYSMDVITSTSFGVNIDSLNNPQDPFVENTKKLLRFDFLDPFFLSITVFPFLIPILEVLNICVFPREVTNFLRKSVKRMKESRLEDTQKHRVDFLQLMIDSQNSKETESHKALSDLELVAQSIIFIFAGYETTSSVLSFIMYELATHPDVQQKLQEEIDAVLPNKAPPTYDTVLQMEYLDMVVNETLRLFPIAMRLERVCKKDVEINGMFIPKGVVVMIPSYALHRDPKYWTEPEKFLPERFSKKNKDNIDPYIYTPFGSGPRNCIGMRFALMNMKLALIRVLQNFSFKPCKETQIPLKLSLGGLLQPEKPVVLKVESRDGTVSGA
Procedure, shortened: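 Using 20nM recombinant human CYP3A4 in potassium phosphate (200mM), substrate Luciferin-PPXE at 25uM, luminescent luciferin detection followed a 60-min RT NADPH reaction; data scaled to 57 uM ketoconazole.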

[8] = biological target: Cytochrome P450 2C19 (Homo sapiens) (UniProt P33261); test: qHTS Assay for Inhibitors and Substrates of Cytochrome P450 2C19 (AID 899); also: potency is read from the fitted curve at half-maximal effect; nearly all actives have a fitted effect of over 60% in size
Chain of Cytochrome P450 2C19 (Homo sapiens) (P33261 whole entry, looked up): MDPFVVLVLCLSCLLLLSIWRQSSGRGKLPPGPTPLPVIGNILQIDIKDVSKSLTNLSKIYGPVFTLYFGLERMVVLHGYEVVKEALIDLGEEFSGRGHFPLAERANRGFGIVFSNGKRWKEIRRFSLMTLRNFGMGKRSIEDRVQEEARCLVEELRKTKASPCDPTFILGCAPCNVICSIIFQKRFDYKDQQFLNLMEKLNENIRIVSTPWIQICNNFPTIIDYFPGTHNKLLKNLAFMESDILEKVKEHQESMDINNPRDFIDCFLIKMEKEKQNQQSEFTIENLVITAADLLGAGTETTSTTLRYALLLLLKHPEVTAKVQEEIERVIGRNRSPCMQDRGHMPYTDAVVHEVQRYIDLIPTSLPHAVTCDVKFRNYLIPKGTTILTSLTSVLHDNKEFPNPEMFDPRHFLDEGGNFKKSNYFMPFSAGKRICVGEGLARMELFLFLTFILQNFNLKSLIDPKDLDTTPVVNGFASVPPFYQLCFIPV
Procedure, shortened: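 In 50mM KPO4, the reaction held 5nM enzyme and KM-level (10uM) Luciferin-H EGE; it ran 60 min at 37C after NADPH regeneration and a 10 min compound preincubation. Luminescence values were scaled to 57uM ketoconazole as complete inhibition.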

[9] = biological target: DNA dC->dU-editing enzyme APOBEC-3G (Homo sapiens) (UniProt Q9HC16); test: qHTS for inhibitors of Vif-A3G interactions: Validation (AID 588379)
Chain of DNA dC->dU-editing enzyme APOBEC-3G (Homo sapiens) (Q9HC16 whole entry, looked up): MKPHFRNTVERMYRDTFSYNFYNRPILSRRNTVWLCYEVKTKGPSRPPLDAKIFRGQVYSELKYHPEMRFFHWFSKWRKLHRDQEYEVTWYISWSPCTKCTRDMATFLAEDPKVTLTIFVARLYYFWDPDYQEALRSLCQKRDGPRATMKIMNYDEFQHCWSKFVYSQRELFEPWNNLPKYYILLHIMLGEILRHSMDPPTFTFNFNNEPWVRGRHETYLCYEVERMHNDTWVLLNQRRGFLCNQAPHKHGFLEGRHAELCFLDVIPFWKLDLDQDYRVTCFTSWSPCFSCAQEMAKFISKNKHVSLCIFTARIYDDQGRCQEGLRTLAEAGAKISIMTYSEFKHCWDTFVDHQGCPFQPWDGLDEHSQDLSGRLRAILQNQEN
Procedure, shortened: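 Yellow fluorescence (Ex 488, Em 500-530) of Vif-coexpressing HeLa A3G-eYFP cells, scanned by Acumen cytometer, reports blocked A3G degradation. Cells plated at 700/well overnight at 37 deg C before compound addition, then a further overnight compound incubation at 37 deg C.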

[10] = P-glycoprotein substrates identified in KB-8-5-11 adenocarcinoma cell line, qHTS therapeutic library screen (AID 1346987); also: nearly all actives have a fitted effect of over 65% in size; also: potency is read from the fitted curve at half-maximal effect
Procedure, shortened: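 Luminescence from CellTiter-Glo, read 5 min after addition, quantified survival of KB-8-5-11 (P-gp-overexpressing) cells exposed to compounds for 72 h. AC50 was derived from concentration-response curves.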

[11] = tested on: Zika virus NS2B-NS3 protease; test: Primary screen GU AMC qHTS for Zika virus inhibitors (AID 1347154); also: nearly all actives have a fitted effect of over 70% in size
Procedure, shortened: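 Unlinked Zika NS2B hydrophilic domain/NS3 protease domain noncovalent complex (25 nM final) in 10 mM Tris-HCl pH 8.0, 0.01% Tween 20, with AMC peptide substrate. Fluorescence (ex 340, em 450 nm) change over 15 min, room temperature; percent inhibition fitted to 4-parameter Hill equation.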

[12] = Primary qHTS for small molecule stabilizers of the endoplasmic reticulum resident proteome: Secreted ER Calcium Modulated Protein (SERCaMP) assay (AID 1508630)
Procedure, shortened: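 The SH-SY5Y reporter protocol was run at 3 concentrations up to 38.3 uM (primary) or 11 concentrations (follow-up): 16 h compound, 100 nM thapsigargin for 4 h, then extracellular luciferase luminescence.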

[13] = Primary qHTS for inhibitors of nuclear receptor binding SET domain protein 2 (NSD2) in an isogenic RCH-ACV NSD2 p.E1099K mutant (9B) (AID 1645876); also: nearly all actives have a fitted effect of over 70% in size; also: potency is read from the fitted curve at half-maximal effect
[14] = biological target: Glutathione peroxidase 1 (Homo sapiens) (UniProt P07203); test: Primary qHTS Assay for Inhibitors of Recombinant Selenoprotein Glutathione Peroxidase 1 (GPX1) (AID 1845191); also: nearly all actives have a fitted effect of over 65% in size
Chain of Glutathione peroxidase 1 (Homo sapiens) (P07203 whole entry, looked up): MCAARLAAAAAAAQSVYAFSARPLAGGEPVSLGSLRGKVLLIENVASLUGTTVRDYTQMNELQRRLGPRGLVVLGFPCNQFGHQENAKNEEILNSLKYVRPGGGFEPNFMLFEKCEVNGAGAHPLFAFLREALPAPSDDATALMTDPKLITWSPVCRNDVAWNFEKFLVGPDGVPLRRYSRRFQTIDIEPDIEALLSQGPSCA
Procedure, shortened: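 GPX1 10 nM, GR 100 nM, GSH 1 mM, NADPH 0.5 mM, CHP 0.5 mM (final). 30-min cpd preincubation, RT. Ex340/Em450 read t=0, t=15 min.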

[15] = Primary qHTS for inhibitors of nuclear receptor binding SET domain protein 2 (NSD2) in an RCH-ACV wild type WT cells (2C) (AID 1645877); also: nearly all actives have a fitted effect of over 70% in size; also: potency is read from the fitted curve at half-maximal effect
[16] = qHTS to identify inhibitors of the type 1 interferon - major histocompatibility complex class I in skeletal muscle: primary screen against the NCATS Mechanism Interrogation Plate v5.0 (MIPE) Libary (AID 1347411); also: nearly all actives have a fitted effect of over 65% in size
Procedure, shortened: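 Seed engineered human myoblasts (HLA-B HiBit) in medium without dexamethasone containing 4 ng/ml IFN-beta; after 1 hr add compound titrations (top 46 uM final). Incubate 24 hrs at 37 C, lyse 10 min with HiBiT reagent, read luminescence.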

[17] = biological target: Phospholipid hydroperoxide glutathione peroxidase GPX4 (Homo sapiens) (UniProt P36969); test: Primary qHTS Assay for Inhibitors of Recombinant Selenoprotein Glutathione Peroxidase 4 (GPX4) (AID 1845192); conditions: outcome: dose series up to 50 µM unless noted
Chain of Phospholipid hydroperoxide glutathione peroxidase GPX4 (Homo sapiens) (P36969 whole entry, looked up): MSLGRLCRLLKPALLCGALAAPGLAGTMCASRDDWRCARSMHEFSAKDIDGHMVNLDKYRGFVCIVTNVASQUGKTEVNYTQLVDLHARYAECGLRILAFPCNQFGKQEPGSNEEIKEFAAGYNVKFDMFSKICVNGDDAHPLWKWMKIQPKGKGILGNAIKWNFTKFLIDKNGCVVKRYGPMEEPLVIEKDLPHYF
Procedure, shortened: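 qHTS, GR-coupled: GPX4 200 nM + cpd 30 min RT → GSH 1 mM, NADPH 0.5 mM, GR 100 nM → CHP 0.5 mM start; fluor 340/450 at t0 and t15 min; no-enzyme wells as control.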

Measured: Potency

Nc1[nH]nc2nc3ccccc3nc12
inactive: [2] > 46 µM | [3] > 46 µM | [4] | [5] | [7] | [9] | [10] | [11] | [12] | [13] | [14]
active: [1] 0.316 µM | [6] 2 µM | [8] 0.631 µM

C=CCN(/C=C1\C(=O)OC(COC)C2(C)C1=C(O)C(=O)C1=C2C(OC(C)=O)CC2(C)C(=O)CCC12)CC=C (configuration not stated)
active: [13] 9.2 µM | [15] 11.6 µM
inactive: [10]

O=c1cc(-c2ccc(O)cc2)oc2cc(OC3OC(CO)C(O)C(O)C3O)c(C3OC(CO)C(O)C(O)C3O)c(O)c12 (configuration not stated)
inactive: [10] | [13] | [15] | [14]

CN(CCO)C1CCN(c2ccc(Nc3ncc4c5ccnc(F)c5n(C5CCCC5)c4n3)nc2)CC1
inactive: [16] | [14] | [17]
active: [10] 11.2 µM | [13] 0.574 µM | [15] 0.512 µM

From PubChem BioAssay (NCATS)
